Records with an inconclusive call do not appear. Unmarked numbers belong to inactive results. Calls come from the whole dose curve; as a rule, active = well fitted activation curve with a large enough effect in the main read-out, with a control signal flat (not every such curve was filed as active); inconclusive = small, poorly fitted or top-dose-only effect, or effect the other way, or a change in a side signal; inactive = flat fitted curve, though single readings scatter.

3',5'-cyclic-AMP phosphodiesterase 4B (Homo sapiens), sequence (Q07343 whole entry, looked up): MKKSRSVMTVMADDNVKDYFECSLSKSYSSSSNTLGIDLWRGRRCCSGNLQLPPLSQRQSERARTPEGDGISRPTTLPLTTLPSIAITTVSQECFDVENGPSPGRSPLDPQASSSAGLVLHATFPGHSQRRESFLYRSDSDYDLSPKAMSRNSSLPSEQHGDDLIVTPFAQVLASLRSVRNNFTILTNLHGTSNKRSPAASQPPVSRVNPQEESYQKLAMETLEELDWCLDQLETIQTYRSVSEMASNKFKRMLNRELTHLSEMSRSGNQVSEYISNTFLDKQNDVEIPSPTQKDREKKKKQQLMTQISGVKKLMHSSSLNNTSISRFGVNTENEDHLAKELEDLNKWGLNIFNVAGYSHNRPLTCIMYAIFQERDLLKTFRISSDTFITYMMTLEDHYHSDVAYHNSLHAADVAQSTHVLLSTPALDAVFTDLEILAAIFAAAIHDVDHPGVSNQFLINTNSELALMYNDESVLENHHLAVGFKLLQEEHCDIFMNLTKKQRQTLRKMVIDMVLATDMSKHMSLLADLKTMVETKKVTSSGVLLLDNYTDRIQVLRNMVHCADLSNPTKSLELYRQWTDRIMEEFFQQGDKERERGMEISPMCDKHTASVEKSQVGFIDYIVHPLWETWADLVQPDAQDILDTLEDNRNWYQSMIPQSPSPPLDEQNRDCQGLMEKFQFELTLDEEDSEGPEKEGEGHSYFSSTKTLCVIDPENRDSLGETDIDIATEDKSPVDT

The target of this test is 3',5'-cyclic-AMP phosphodiesterase 4B (Homo sapiens) (UniProt Q07343). Put plainly: qHTS Assay for Inhibitors of PDE-IV (AID 607). Note: % of control where 0% means no effect. Conditions: HEK293 ACTOne CNG channel cells, membrane potential fluorescence; series mostly up to 22.9 µM; activation (PDE inhibition): at the top concentration. From the text:
NIH Chemical Genomics Center [NCGC]
NIH Molecular Libraries Screening Centers Network [MLSCN]
The cyclic nucleotide phosphodiesterases (PDEs) are proteins that catalyze hydrolysis of 3', 5'-cyclic nucleotides, such as cyclic adenosine monophosphate (cAMP) and cyclic guanosine monophosphate (cGMP), to their corresponding 5'-nucleotide monophosphates. These enzymes play an important role in controlling cellular concentrations of cyclic nucleotides and have a central role in a variety of intracellular signaling events. cAMP PDEs are emerging as a promising class of drug targets in asthma and cardiovascular disease therapeutic areas.
There are no commercially available cell-based screening assays for PDE inhibitors: currently biochemical assays are done using pure substrates (cAMP or cGMP) and purified recombinant PDE enzymes. As with other biochemical screens on intracellular targets, false positives and false negatives may result from issues involving cell membrane permeability, cellular metabolism, and the like.
Here we report the development of a cell-based screening assay for cAMP phosphodiesterase (PDE) inhibitors. The assay is based on the BD ACTOne# technology (BD Biosciences) which utilizes a modified cyclic nucleotide-gated channel (CNG) to monitor intracellular cAMP changes in live cells. The CNG channel is localized on the plasma membrane, and opens when the intracellular cAMP level increases, resulting in ion flux and cell membrane depolarization. The influx of cations through the CNG channel can be quantified using membrane potential (MP) dyes. We modified the BD ACTOne technology to allow the detection of PDE inhibitors, and performed an inhibitor screen for PDE-IV, which is expressed endogenously in HEK293 cells. We optimized this assay in homogeneous 1536-well plate assay format for high throughput screening.
NCGC Assay Protocol Summary:
The medium contained 10% FBS (Invitrogen), 2 mM L-glutamine, and 250 ug/ml G418 (Cellgro) and 1 ug/ml puromycin (Clontech). ACTOneTM parental cells (BD Biosciences) were maintained in the same medium without puromycin.
The activity of the CNG channel was measured by BD ACTOneTM membrane potential dye kit (BD Biosciences). Forskolin, a positive control for cAMP activation and RO 20-1724, a PDE inhibitor, were both purchased from Sigma and solublized in DMSO.
Sequence,Parameter,Value,Description
1,Reagent,3 uL,1000 cells/well 1536 TC treated Black plate
3,Compound,0.5 uL,Kalypsys dispense RO 20-1724 100 uM final [A]
4,Reagent,3 uL,BD membrane potential dye
6,Compound,23 nL,Final concentration was 0.7nM to 22.9uM
8,Detector,EX 535 / EM 590 [B],Envision
Footnotes: [A] The stock 2 mM RO 20-1724 PDE inhibitor was made in 10 % DMSO. Parental cell line received 10 uM forskolin + 100 uM RO. [B] Envsion settings: Bottom Excitation 535/20 nm top emission 590/20, gain of 150 and 5 flashes per well.
Keywords: PDE, PDE-IV, cytotoxicity, flourescence, MLSMR, MLSCN, NIH Roadmap, qHTS, NCGC
(In general: qHTS replaces the single test concentration by a dilution series.)
Take `Cc1cc(C(=O)N[C@@H](c2ccccc2)[C@]2(C)C[C@H]2[C@@H](C)C(=O)Nc2ccc3ccccc3c2)n(C)n1`: the “activation (PDE inhibition)” value is 18.2%.
Take `CC(C)C[C@@H](CC(=O)N[C@@H](CCC(=O)O)CC(=O)O)NC(=O)[C@@H]1CNCC[C@H]1NC(=O)C[C@H](CCCN)NC(=O)C[C@H](CO)NC(=O)[C@@H]1CNCC[C@H]1N`: the “activation (PDE inhibition)” value was 3.57%.
Take `NCCC[C@@H](CC(=O)N[C@@H]1CCNC[C@H]1C(=O)N[C@H](CC(=O)N[C@@H](CCC(=O)O)CC(=O)O)Cc1ccccc1)NC(=O)C[C@H](Cc1c[nH]c2ccccc12)NC(=O)[C@@H]1CNCC[C@H]1N`: the “activation (PDE inhibition)” value was -14.4%.
As for `C[C@@H](C(=O)NCc1ccccn1)[C@H]1C[C@]1(C)[C@H](NC(=O)OCc1ccccc1)c1ccccc1`, the figure is 2.48%.
Under `COC(=O)[C@@]1(Cc2ccc(OC)cc2)[C@H]2c3cc(C(=O)N4CCCC4)n(Cc4ccc(C(F)(F)F)nc4)c3C[C@H]2CN1C(=O)c1ccccc1` stands 16.3%; under `COc1cccc2c1C(=O)c1c(O)c3c(c(O)c1C2=O)C[C@](O)(C(C)=O)C[C@H]3O[C@@H]1C[C@H](N)[C@H](O)[C@H](C)O1`, 10.3%; under `CC1=CC(=O)C2=C(C)CC[C@@H]3[C@H](OC(=O)[C@H]3C)[C@H]12`, 13.4%.
Under `O=C(NCCc1c[nH]c2ccccc12)[C@@H]1C[C@H]1[C@@H](NP(=O)(c1ccccc1)c1ccccc1)c1ccccc1` stands 1.39%.
Turning to `O[Si@](CCCN1CCCCC1)(c1ccc(F)cc1)C1CCCCC1`, the “activation (PDE inhibition)” value was 17.5%.
As for `COC(=O)[C@@]1(Cc2ccc(F)cc2)[C@H]2c3cc(C(=O)N4CCCC4)n(Cc4ccc(Cl)c(C(F)(F)F)c4)c3C[C@H]2CN1C(=O)c1ccccc1`, the figure is -4.07%.
Under `CC(C)[C@@H](CC(=O)N[C@@H]1CCCC[C@H]1C(=O)N[C@H](CC(=O)N[C@@H](CCC(=O)O)CC(=O)O)Cc1c[nH]c2ccccc12)NC(=O)C[C@H](Cc1ccccc1)NC(=O)[C@@H]1CCCC[C@H]1N` stands -9.13%; under `C/C(=C\COc1cc(=O)[nH]c2ccccc12)CC[C@@H](O)C(C)(C)O`, 5.39%.
Under `COC(=O)[C@@H]1C[C@H]1[C@@H](NC(=O)c1cc(C)nn1C)c1ccccc1` stands 4.89%; under `NCCC[C@@H](CC(=O)N[C@@H]1CCNC[C@H]1C(=O)N[C@H](CC(=O)N[C@@H](CCC(=O)O)CC(=O)O)Cc1c[nH]c2ccccc12)NC(=O)C[C@H](Cc1c[nH]c2ccccc12)NC(=O)[C@@H]1CCCC[C@H]1N`, -12.6%; under `OC1c2ccccc2-c2nc3ccccc3cc21` (stereo not given), 24.5%.
As for `CN[C@@H]1[C@H](O)[C@H](NC)[C@@H]2O[C@]3(O)C(=O)C[C@@H](C)O[C@H]3O[C@@H]2[C@H]1O`, the “activation (PDE inhibition)” value was 4.77%.
As for `CC(=O)N[C@@H](c1ccccc1)[C@]1(C)C[C@H]1[C@@H](C)C(=O)Nc1ccc2ccccc2c1`, the figure is -3.28%; as for `COC(=O)[C@@]1(Cc2ccccc2)[C@H]2c3cc(C(=O)N(C)C)n(Cc4ccsc4Br)c3C[C@H]2CN1C(=O)c1ccccc1`, -1.27%; as for `CCCCC[C@H](O)CCCC(=O)O`, -8.92%.
Under `Cc1cc(CNC(=O)[C@H]2C[C@@H]2[C@H](NP(=O)(c2ccccc2)c2ccccc2)c2ccccc2)nn1C` stands 3.78%; under `O=C1C[C@H](c2ccccc2)Oc2cc(O)cc(O)c21`, 14.5%.
As for `Cc1c2c(nc3ccccc13)-c1cccc(=O)n1C2`, the figure is 14.3%; as for `COc1cc(/C=C\C(=O)N2CCC=CC2=O)cc(OC)c1OC`, 2.64%; as for `CCCC[C@@H]1C[C@H]1C(NC(=O)c1ccc(-c2ccccc2)cc1)c1ccc(-c2ccccc2)cc1` (stereo not given in full), -0.068%.
Take `COC(=O)[C@@]1(Cc2ccc(F)cc2)[C@H]2c3cc(C(=O)N(C)C)n(Cc4cc(F)c(F)c(F)c4)c3C[C@H]2CN1C(=O)c1ccccc1`: the “activation (PDE inhibition)” value is -7.61%.
As for `O=C(C[N+]12CN3CN(CN(C3)C1)C2)c1ccc(-c2ccccc2)cc1`, the figure is 8.33%.
As for `C[C@H](O)[C@H](O)[C@@H](O)c1cnc2nc(N)[nH]c(=O)c2n1`, the figure is -14%.
As for `O=c1cc(-c2cccc(O)c2O)oc2ccccc12`, the figure is 5.1%; as for `NCCC[C@@H](CC(=O)N[C@@H]1CCNC[C@H]1C(=O)N[C@H](CC(=O)N[C@@H](CCC(=O)O)CC(=O)O)Cc1c[nH]c2ccccc12)NC(=O)C[C@H](CO)NC(=O)[C@@H]1CNCC[C@H]1N`, 0.469%; as for `CCCc1cc2c(n1Cc1ccc(OC)cc1)C(C)C1CN(C(=O)c3ccccc3)C(C)(C(=O)OC)C21` (stereo not given), -0.022%.
`COC(=O)[C@@]1(Cc2ccccc2)[C@H]2c3cc(C(=O)N4CCCC4)n(Cc4ccc(C)o4)c3C[C@H]2CN1C(=O)c1ccccc1`: the “activation (PDE inhibition)” value was 7.43%.
Under `COC(=O)[C@@]1(Cc2ccc(F)cc2)[C@H]2c3cc(C(=O)N4CCCC4)n(CCN4CNCC4=O)c3C[C@H]2CN1C(=O)c1ccccc1` stands -4.63%; under `COc1ccc(NC(=O)/C=C\c2ccc(Cl)cc2)cc1`, 10.7%; under `O=C(NCCF)[C@H]1C[C@@H]1[C@H](NP(=O)(c1ccccc1)c1ccccc1)c1ccccc1`, 3.8%.
Under `C[C@@]1(C(NC(=O)Cc2ccccc2)c2ccc(-c3ccccc3)cc2)C[C@H]1C1CCCCC1` (stereo not given in full) stands 14.4%.
As for `CCCN1C[C@@H](CSC)C[C@H]2c3cccc4[nH]cc(c34)C[C@@H]21`, the figure is 25.2%.
In the case of `CCCc1cc2c(n1Cc1cc(F)cc(F)c1)C(C)C1CN(C(=O)c3ccccc3)C(C)(C(=O)OC)C21` (stereo not given), the “activation (PDE inhibition)” value is 10.2%.
Under `O=C(CCc1ccc(O)cc1)c1c(O)cc(O)cc1O[C@@H]1O[C@@H](CO)[C@@H](O)[C@@H](O)[C@H]1O` stands 1.67%; under `CC(C)C[C@@H](CC(=O)N[C@@H](CCCN)CC(=O)N[C@@H]1CCCC[C@H]1C(=O)N[C@H](CC(=O)N[C@@H](CCC(=O)O)CC(=O)O)Cc1ccccc1)NC(=O)[C@@H]1CNCC[C@H]1N`, 14.3%.
For `COC(=O)[C@H]1C[C@@H]1[C@H](NC(=O)c1cccnc1)c1ccccc1`, the “activation (PDE inhibition)” value was -4.33%.

Source of the values: PubChem BioAssay (NCATS).
